This is a sample that favours compounds with a hit; in the whole collection about 7.2% have one here.
FMDV inh = High Throughput Screening for Foot and Mouth Disease Virus Antivirals; FMDV antiviral cell-based qHTS; Potency, µM (highest dose often 57.9 µM), for the others: at the top dose activity change, negative = inhibition, hits mostly inhibitors; actives 1.2% (n = 410,000); AID 1159524, 2015; calls by dose curve; tested in HEK293T cells; note: read-out not given here; nearly all actives have a fitted effect of over 45% in size
Sm TGR block = qHTS Assay for the Inhibitors of Schistosoma Mansoni Peroxiredoxins | Schistosoma mansoni thioredoxin glutathione reductase (TGR), Q962Y6 | purified TGR, DTNB reduction, TNB absorbance 405 nm | Potency, µM (titrated, usually from 114 µM), without a hit: at the highest dose activity change, negative = inhibition, actives largely listed as inhibitors | actives 3% (n = 360,000); note: nearly all actives have a fitted effect of over 60% in size
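Kinetic colorimetric format: TGR-catalysed, NADPH-driven DTNB reduction monitored via TNB absorbance. Enzyme dispensed at 20 nM; compound exposure 15 min at room temperature before reaction start.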
Marburg entry inh = qHTS for inhibitors of binding or entry into cells for Marburg Virus; Marburg virus pseudotyped entry inhibition, cell reporter; Potency, µM (titrated, usually from 37.8 µM), for inactives: at the top dose activity change, negative = inhibition, hits mostly inhibitors; actives 1.8% (n = 300,000); calls by dose curve; tested in HEK293 cells
HCV inhibitor = qHTS Assay for Inhibitors of Hepatitis C Virus (HCV). Huh7.5.1 HCVcc-Cre infection, luciferase reporter, 44 h. Potency, µM (highest dose often 41.8 µM), inactives show at the highest dose activity change, negative = inhibition, actives largely listed as inhibitors. actives 3.4% (n = 340,000). AID 651820, 2012
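After 44 h co-culture of compound, cells and HCVcc-Cre (~0.5 moi), substrate is added for 15 min at room temperature and luciferase measured over 15 sec. Cells were seeded at 1,000/well and pre-cultured 4 h.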
RE007 growth inh = qHTS Assay for Inhibitors of the HIV-1 protein Vpr | S. pombe RE007 Vpr strain, BacTiter-Glo ATP luminescence, 24 h | Potency, µM (highest dose often 92.2 µM), for the others: at the top dose activity change, negative = less growth, hits mostly inhibitors | actives 0.21% (n = 360,000) | AID 651644, 2012; active = well fitted falling curve with a large enough effect; inconclusive = small, poorly fitted or top-dose-only effect; inactive = no such curve, though single readings can be large or run the other way; note: nearly all actives have a fitted effect of over 50% in size
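Fission yeast RE007 carrying one integrated HIV-1 vpr copy, seeded at OD 0.01 in PMG+AL medium with 23 nL pinned compound. Grown 24 h at 30 degrees; viability read by BacTiter-Glo luminescence after 5 min.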
Lassa entry inh = qHTS for Inhibitors of binding or entry into cells for Lassa Virus. Lassa virus pseudotype entry inhibition, cell reporter. Potency, µM (titrated, usually from 37.9 µM), without a hit: at the highest dose activity change, negative = inhibition, actives largely listed as inhibitors. actives 1.2% (n = 300,000); calls by dose curve; tested in HEK293 cells; note: nearly all actives have a fitted effect of over 50% in size
Starred values were filed as active, the others as inactive; ? = inconclusive; . = no result given; [ ] = dose if it differs, or a comment. Unless noted, calls come from the whole dose curve; as a rule, active = well fitted curve in the direction sought with a large enough effect; inconclusive = small, poorly fitted or top-dose-only effect, or another doubt; inactive = no such curve, though single readings can be large; an effect the other way counts as inactive or inconclusive. % is set by controls: 0 for no effect and ±100 for the full control effect; potency is the fitted concentration of half-maximal effect.

SMILES | FMDV inh | Sm TGR block | Marburg entry inh | HCV inhibitor | RE007 growth inh | Lassa entry inh
COc1ccc(N(CC(=O)NC2CC3CCC2C3)S(=O)(=O)c2ccc(C)c([N+](=O)[O-])c2)cc1 (stereo unspecified) | -6% | -4% | ? | 2.8µM* | 2% | -17%[46.1 µM]
O=C(CN1C(=O)NC(Cc2c[nH]c3ccccc23)C1=O)Nc1cccc(S(=O)(=O)N2CCCCCC2)c1 (stereo unspecified) | -4% | -10% | ? | 10µM* | -9% | -15%
CN=c1scc(-c2ccco2)n1/N=C/c1ccc(O)c(O)c1 | 14µM* | 10µM* | ? | 2.5µM* | -13% | ?
Cc1ccc(CNC(=O)c2ccc(N3Cc4ccccc4Oc4ncccc43)s2)cc1 | -22% | 0% | -12%[46.1 µM] | . | . | ?
O=C1C2CC=C(Cl)CC2C(=O)N1CCCCCCN1C(=O)C2CC=C(Cl)CC2C1=O (stereo unspecified) | . | 22µM* | -16% | -13% | 7% | ?
C=CCNc1ncnc2c1ncn2C1OC(CO)C(O)C1O (stereo unspecified) | -14% | 7% | 14µM* | ? | 3% | ?
C/C(=N/NC(=O)CCc1ccccc1)c1ccc2c(c1)OCO2 | -25% | 4% | ? | -14% | -6% | ?
COc1ccccc1CC(=O)N1CCN(c2ccc([N+](=O)[O-])cc2)CC1 | ? | 56% | . | 6.3µM* | -20% | .
Cc1ccc(C(C)C)c(OCC(=O)NCC2(N3CCOCC3)CCCCC2)c1 | ? | -17% | ? | . | . | -6%[46.1 µM]
O=C(COC(=O)c1ccc(O)cc1O)Nc1ccc2ccccc2c1 | 5% | 0% | . | ? | -13% | .
Cc1ccc(-n2cc(CNCCN3CCOC3=O)c(-c3cccc(C)c3)n2)cc1 | 19% | 22µM* | ? | -6% | -5% | ?
COc1ccccc1N1CCN(C(=O)/C=C/c2ccccc2)CC1 | 1% | 3% | 1%[46.1 µM] | 19% | -6% | 1%
CCOC1=C2CN(S(=O)(=O)c3ccc(C)cc3)[C@@H](c3cccs3)C[C@H]2[C@H]2C(=O)N(c3ccccc3)C(=O)[C@H]2C1 | -9% | . | . | . | -7% | .
COc1ccc(Cn2nnnc2C(c2ccccc2Cl)N2CCC(C(N)=O)CC2)cc1 (stereo unspecified) | 0% | -25% | -3% | 6% | 7% | ?
COc1ccc(-c2c(C#N)c(N)nc3c2CCc2ccccc2-3)cc1OC | 16µM* | -1% | 23µM* | 11µM* | -5% | ?
CCc1cc2c(=O)[nH]c(N3CCCC3)nc2s1 | 51% | -11% | 21% | 8% | 6% | ?
CC1(C)CC(C#N)(N2CCOCC2)CCO1 (stereo unspecified) | -7% | 13µM* | 2% | -4% | -18% | -14%
O=C(NNc1c2ccccc2nc2ccccc12)c1ccc(O)cc1O | -24% | -25% | -25% | ? | -4% | -8%
COCC1CCCN(Cc2ccc3c(c2)CN(C(=O)c2ccc(-n4cccn4)cc2)CCO3)C1 (stereo unspecified) | -5% | . | . | . | . | .
CN(C)CCCN(C(=O)CCOc1ccccc1)c1nc2ccc(F)cc2s1 | 0% | 0.63µM* | . | ? | -22% | .
CN(c1ccc(C(=O)N2CCN(Cc3ccccc3)CC2)cc1)S(=O)(=O)c1ccc(Cl)cc1 | -23% | -4% | ? | 10µM* | -3% | -11%[46.1 µM]
CCc1ccc(C(=O)NNC(=O)[C@H](C)NC(=O)c2ccco2)cc1 | 0% | . | . | 10% | -2% | .
CN(CCC1CCCCO1)C(=O)CCc1nnc(Cc2c[nH]c3ccccc23)o1 (stereo unspecified) | 3% | 89µM* | 10% | 0% | -5% | ?
COCc1c(C(=O)N2CCN(C)CC2)cnn1-c1ncc2c(n1)-c1ccccc1CCC2 | -10% | . | . | . | . | .
COc1ccc2oc(C(=O)N3CCN(c4ncccn4)CC3)c(C)c2c1 | -6% | -9% | . | 2% | -4% | .
SMILES | FMDV inh | Sm TGR block | Marburg entry inh | HCV inhibitor | RE007 growth inh | Lassa entry inh
O=C(Nc1ccc(O)cc1)c1ccccc1OCc1ccccc1 | -29% | 4% | . | 14µM* | 33% | .
COCC1CCN(C(=O)c2cc(COc3ccc(F)cc3Cl)on2)C1 (stereo unspecified) | 51% | . | . | . | 2% | .
COc1ccc(C(=O)O/N=C(\N)Cc2ccc(Cl)c(Cl)c2)cc1OC | ? | -3% | ? | 22µM* | ? | ?
O=C(/C=C/c1ccc(F)cc1)N1CCN(c2ncccn2)CC1 | 32% | 2% | -1%[46.1 µM] | 5% | 9% | 10%
O=C(CSCc1cnn(-c2ccccc2)c1-n1cccc1)Nc1ccc(F)cc1F | -8% | -8% | -7%[46.1 µM] | . | . | 16%[46.1 µM]
COc1ccc(OCc2cc(C(=O)N3CCCC(CO)C3)no2)c2ccccc12 (stereo unspecified) | 18% | ? | -13% | ? | 4% | -12%
COc1ccc(NC(=O)CSc2oc(-c3ccc(C)cc3)nc2S(=O)(=O)c2ccc(C)cc2)c(OC)c1 | 7% | 50µM* | -3%[46.1 µM] | . | . | ?
Cc1cc(C(=O)CCl)c(C)n1CCc1ccccc1 | 28µM* | 8.9µM* | ? | 8.9µM* | -10% | ?
O=S(=O)(c1ccccc1)c1nc(-c2ccco2)oc1NCc1ccccc1 | 19% | 35µM* | -7% | 10% | -15% | -13%
COc1cc(SC)ccc1C(=O)N1CCCCCC1 | 1% | -1% | 9% | -22% | -5% | 7%
CN1C(=O)N(CC(=O)Nc2cccc(S(=O)(=O)N(C)c3ccccc3)c2)C(=O)C12CCCCC2 | ? | 1% | ? | 4µM* | 4% | ?
COc1ccc(C(C)=O)cc1COC(=O)c1ccc(S(=O)(=O)N2CCOCC2)cc1 | -14% | 18µM* | 1% | ? | -17% | -7%
Cc1nc2ccc(C(C(F)(F)F)(C(F)(F)F)C(F)(F)F)cc2[nH]1 | 0% | -33% | -19% | ? | 28µM* | 16µM*
COc1cccc2c1[C@H](C=Cc1ccccc1)[C@@H]([C@H](O)COC(C)=O)OC2 | . | . | 16%[14.2 µM] | . | . | .
N#Cc1ccccc1NC(=S)NC(=O)c1cccs1 | 42% | 3.5µM* | . | 13% | -21% | .
